Screening results: PubChem, National Center for Advancing Translational Sciences (NCATS)
LDHA block = blocks human lactate dehydrogenase A; purified LDHA, NADH/diaphorase-resazurin fluorescence; stronger effect = lower value; AID 1347041; hit rate 0.15% among 480,000; activity change, % (values are at about 110 or 230 µM); P00338; in the data active = activity change below about -30%; inconclusive = mostly about -25% to -30%;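 also: plate controls were DMSO wells for no effect and wells without enzyme for full effect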
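LDH5 2 nM; NADH 0.06 mM, pyruvate 0.2 mM; 200 mM Tris pH 7.4, EDTA, Tween-20; 5 min RT. Detection: diaphorase 0.133 mg/mL + resazurin 37 µM, fluorescence ex540/em590 at 0 and 20 min; normalized to enzyme-free and DMSO wells.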
TDP43 rescue = TDP-43 toxicity inhibition in yeast. TDP-43 expressing yeast growth rescue, BacTiter-Glo, 24 h. Potency, µM (series often up to 46.1 µM), inactives show at the top dose growth rescue (activation), usual class: activators. hit rate 1.8% among 410,000; also: potency is read from the fitted curve at half-maximal effect; % of control where 0% means no effect; nearly all actives have a fitted effect of over 50% in size
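Yeast expressing TDP-43 (pregrown in raffinose, seeded at OD600=0.02 in galactose medium) exposed to compounds 24 hr at 30 deg C. Growth read by BacTiter-Glo luminescence; rescue of toxicity appears as increased signal.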
FUS yeast rescue = FUS proteinopathy suppression in yeast. S. cerevisiae FUS-expressing, growth rescue, OD600, 24 h. Potency, µM (titrated, usually from 76.6 µM), actives largely listed as activators. hit rate 0.24% among 390,000;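 also: potency is read from the fitted curve at half-maximal effect; plate controls were DMSO vehicle for no effect and reference control for full effect; nearly all actives have a fitted effect of over 55% in size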
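Yeast FUS proteinopathy model; galactose-induced FUS (2%), starting OD 0.005. Cpds in dilution series, 24hr, 30C, 99% humidity. Abs 600 nm growth. Pos ctrl CP55940 (top 92uM final); neg ctrl DMSO.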
Abeta yeast res = restores growth of yeast expressing A-beta42 peptide. yeast expressing A-beta42, growth rescue, OD600, 48 h; response scale: 0% DMSO, 100% iron-clioquinol control. Potency, µM (series often up to 46.1 µM), hits mostly activators. hit rate 0.063% among 410,000; also: potency is read from the fitted curve at half-maximal effect; nearly all actives have a fitted effect of over 55% in size
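Yeast growth medium received pinned compounds, then yeast cells expressing toxic A-beta were added; plates incubated at 30 C for 48 hr. Growth read as absorbance at 600 nm, normalized to DMSO and equimolar FeCl3 plus clioquinol controls.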
mIDH1 inhibitor = inhibitors of human mutant IDH1 R132H; hit rate 0.093% among 390,000; O75874; Potency, µM (highest dose often 76.6 µM), without a hit: at the highest dose activity change, negative = inhibition, usual class: inhibitors; AID 602179; IDH1-R132H enzyme, NADPH consumption, diaphorase/resazurin fluorescence; also: potency is read from the fitted curve at half-maximal effect; % is scaled to controls: 0 for no effect and ±100 for the full control effect; nearly all actives have a fitted effect of over 65% in size
Target sequence (O75874 whole entry R132H, stated change not applied): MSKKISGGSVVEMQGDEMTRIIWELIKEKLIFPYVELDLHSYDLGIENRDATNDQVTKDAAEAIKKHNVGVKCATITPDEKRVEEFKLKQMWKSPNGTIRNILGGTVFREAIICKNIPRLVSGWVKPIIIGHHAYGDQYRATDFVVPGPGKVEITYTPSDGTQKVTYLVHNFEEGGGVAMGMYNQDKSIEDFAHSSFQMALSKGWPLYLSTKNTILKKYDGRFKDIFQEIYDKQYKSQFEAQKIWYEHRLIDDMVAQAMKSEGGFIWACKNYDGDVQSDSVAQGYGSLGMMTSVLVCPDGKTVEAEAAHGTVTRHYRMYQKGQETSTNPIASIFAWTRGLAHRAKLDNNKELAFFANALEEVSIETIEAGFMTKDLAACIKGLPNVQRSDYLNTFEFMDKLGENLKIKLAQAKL
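IDH1-R132H (0.5 ug/mL) preincubated 30 min with compound, then NADPH (0.016 mM) and alpha-KG (2 mM) added; 80 min at RT, pH 7.5. Remaining NADPH coupled via diaphorase/resazurin to fluorescence (540/590 nm); concentration-response curves normalized to no-enzyme control.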
aSyn yeast inh = inhibitors of alpha-synuclein toxicity in yeast | Yeast expressing alpha-synuclein, growth rescue, BacTiter-Glo, 24 h | Potency, µM (doses to about 46.1 µM), inactives show at the top dose growth rescue (activation), hits mostly activators | hit rate 0.14% among 370,000; also: potency is read from the fitted curve at half-maximal effect; % of control where 0% means no effect; nearly all actives have a fitted effect of over 65% in size
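Rescue of yeast growth: cells expressing toxic alpha-synuclein, induced in galactose at OD600 0.02, incubated with compound 24 h at 30 C. ATP luminescence quantified growth; inhibitors of toxicity appear as activators.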
* hit, by the source's call. A selection: hits, their analogues and other compounds. The true share with any hit is near 2%. Unless noted, calls follow the shape of the dose curve; as a rule, active = well fitted curve in the direction sought with a large enough effect; inconclusive = small, poorly fitted or top-dose-only effect, or another doubt; inactive = no such curve, though single readings can be large; an effect the other way counts as inactive or inconclusive.

Results for Cc1cccc(-c2nnc3n2N=C(c2ccccc2Br)CS3)c1 ?
LDHA block: -10; TDP43 rescue: 20µM*; FUS yeast rescue: inactive; Abeta yeast res: inactive; mIDH1 inhibitor: -6%; aSyn yeast inh: 7%

How did CCc1cccc(C)c1NC(=O)C(CC)Sc1nncn2c1cc1occc12 (configuration not stated) do in these assays?
LDHA block: 0; TDP43 rescue: 14µM*; FUS yeast rescue: inactive; Abeta yeast res: inactive; mIDH1 inhibitor: -1%

Results for CCOc1cccc(/C=C(/C#N)C(=O)c2ccccc2OC)c1 ?
LDHA block: 1

How did O=C(Nc1nnc(-c2ccc3c(c2)CCCC3)o1)c1ccccc1 do in these assays?
LDHA block: -2; TDP43 rescue: 5µM*; FUS yeast rescue: inactive; Abeta yeast res: inconclusive; mIDH1 inhibitor: -8%; aSyn yeast inh: inconclusive

What do the screens show for `Cc1cc(C(=O)N2CCC(Cc3ccccc3)CC2)ccc1[N+](=O)[O-]`?
LDHA block: -2; TDP43 rescue: inconclusive; FUS yeast rescue: 11µM*; Abeta yeast res: inactive; mIDH1 inhibitor: 8%; aSyn yeast inh: -11%

What do the screens show for `Cc1ccc2c(=O)c(C(=O)c3ccc(F)cc3)cn(CC(=O)NCc3ccccc3)c2n1`?
LDHA block: -2; TDP43 rescue: 5%; FUS yeast rescue: inactive; Abeta yeast res: inactive; mIDH1 inhibitor: -11%

How did CC12CC3CC(C)(C1)CC(NCc1ccccc1OCc1ccc(Cl)cc1Cl)(C3)C2 do in these assays?
LDHA block: 5

Results for CC(=O)Nc1cc(C(=O)NCc2ccco2)ccc1Sc1ccc(F)cc1 ?
LDHA block: -2; TDP43 rescue: -6%; FUS yeast rescue: inactive; Abeta yeast res: inactive; mIDH1 inhibitor: 5%; aSyn yeast inh: -1%

What do the screens show for `COc1ccccc1N1CCN(C(=O)c2nc(SC)ncc2Cl)CC1`?
LDHA block: 3; TDP43 rescue: 35µM*; FUS yeast rescue: inactive; Abeta yeast res: inactive; mIDH1 inhibitor: 0%

How did COc1cc(C(O)c2nc(-c3cc(F)cc(F)c3)cs2)ccc1F (configuration not stated) do in these assays?
LDHA block: -1; TDP43 rescue: 35µM*; FUS yeast rescue: inactive; Abeta yeast res: inconclusive; aSyn yeast inh: inconclusive

What do the screens show for `COc1ccc(CNC(=O)Cn2c(=O)c(CNc3ccc(C)cc3)cc3cc4c(cc32)OCCO4)cc1`?
LDHA block: 17

How did O=C(Nc1cc(Cl)ccc1-n1cncn1)c1ccc([N+](=O)[O-])o1 do in these assays?
LDHA block: 0; TDP43 rescue: 14µM*; FUS yeast rescue: inactive; Abeta yeast res: inactive; mIDH1 inhibitor: -2%; aSyn yeast inh: -28%

Results for CCOc1ccccc1CN1CCN(S(=O)(=O)CC)CC1 ?
LDHA block: inconclusive; TDP43 rescue: -11%; FUS yeast rescue: inactive; Abeta yeast res: inactive; mIDH1 inhibitor: 0%; aSyn yeast inh: 5%

What do the screens show for `O=C(/C=C/c1ccco1)OCn1nnc2ccccc2c1=O`?
LDHA block: -6; TDP43 rescue: inconclusive; FUS yeast rescue: inactive; Abeta yeast res: inactive; mIDH1 inhibitor: 4%; aSyn yeast inh: 1%

How did O=c1c2ccccc2nc2n1CCCCC2 do in these assays?
LDHA block: -5; TDP43 rescue: -8%; FUS yeast rescue: inactive; Abeta yeast res: inactive; mIDH1 inhibitor: 9%; aSyn yeast inh: -4%

What do the screens show for `CC(C)N1CC=C2C(C#N)=C(N)C(C#N)(C#N)C(c3ccccc3)C2C1` (configuration not stated)?
LDHA block: 9; TDP43 rescue: -12%; FUS yeast rescue: inactive; Abeta yeast res: inactive; mIDH1 inhibitor: inconclusive; aSyn yeast inh: 7%

Results for COc1ccc(-c2cccc(NS(=O)(=O)c3cc(C(F)(F)F)ccc3Cl)c2)nn1 ?
LDHA block: 4; TDP43 rescue: 6%; FUS yeast rescue: inactive; Abeta yeast res: inactive; mIDH1 inhibitor: -28%

How did COC1=CC(=O)OC12CCCCC2 do in these assays?
LDHA block: -3; TDP43 rescue: 16%; FUS yeast rescue: inactive; Abeta yeast res: inactive; mIDH1 inhibitor: 0%; aSyn yeast inh: 1%

How did CC(C)OC(=O)C(C(=O)C(F)(F)F)c1cc(NS(=O)(=O)c2ccc3ccccc3c2)c2ccccc2c1O (configuration not stated) do in these assays?
LDHA block: 21; TDP43 rescue: -64%; FUS yeast rescue: 10µM*; Abeta yeast res: inactive; mIDH1 inhibitor: -18%; aSyn yeast inh: -34%

What do the screens show for `Cc1cc(N2CCN(c3ccccc3)CC2)nc(-c2ccccc2O)n1`?
LDHA block: -13; TDP43 rescue: 18µM*; FUS yeast rescue: inactive; Abeta yeast res: inactive; mIDH1 inhibitor: 4%; aSyn yeast inh: -2%

How did CCc1nnc(CN2CCC(c3nc4ccccc4s3)CC2)o1 do in these assays?
LDHA block: -36*

What do the screens show for `CC(C)(C)S(=O)N1Cc2cc(C(=O)NCc3ccc4c(c3)OCO4)nc(-c3cccc(-c4cc5ccccc5o4)c3)c2[C@@H]1CCO` (some centres not stated)?
LDHA block: -3; TDP43 rescue: -10%; FUS yeast rescue: 28µM*; Abeta yeast res: inactive; aSyn yeast inh: -18%

How did N#Cc1nc(-c2ccco2)oc1N1CCN(CC(=O)N2CCNC2=O)CC1 do in these assays?
LDHA block: 0

How did Cc1ccc(Nc2nc(CSc3nnc(-c4ccccc4)n3C)cs2)cc1 do in these assays?
LDHA block: -5; TDP43 rescue: 18µM*; FUS yeast rescue: inactive; Abeta yeast res: inactive; mIDH1 inhibitor: -7%; aSyn yeast inh: 10%

How did O=C(Cc1ccc(S(=O)(=O)N2CCOCC2)s1)N1CCN(S(=O)(=O)c2cccc([N+](=O)[O-])c2)CC1 do in these assays?
LDHA block: -1; TDP43 rescue: 5%; FUS yeast rescue: inconclusive; Abeta yeast res: inactive; mIDH1 inhibitor: 7%; aSyn yeast inh: -2%

What do the screens show for `COc1cccc(CN2CCN(Cc3cc(OC)c(O)c(OC)c3)CC2)c1`?
LDHA block: 11

Results for COc1ccc2c(c1)c(C(C)=O)c(C)n2CCc1ccc(OC)c(OC)c1 ?
LDHA block: 0; TDP43 rescue: 20µM*; FUS yeast rescue: inactive; Abeta yeast res: inactive; mIDH1 inhibitor: 0%; aSyn yeast inh: 2%

Results for O=c1oc2ccccc2c2c1ccc1ccccc12 ?
LDHA block: -4; TDP43 rescue: 35µM*; FUS yeast rescue: inactive; Abeta yeast res: inactive; mIDH1 inhibitor: 15%; aSyn yeast inh: 7%

What do the screens show for `CCCOc1ccc(-c2csc3ncn(Cc4ccc(C(=O)O)cc4)c(=O)c23)cc1`?
LDHA block: 2; TDP43 rescue: 25µM*; FUS yeast rescue: inactive; Abeta yeast res: inactive; mIDH1 inhibitor: -8%; aSyn yeast inh: -60%

Results for Cc1c(CC(=O)N2CCN(C(=O)C3COc4ccccc4O3)CC2)c(=O)oc2cc(O)ccc12 (configuration not stated) ?
LDHA block: -1; TDP43 rescue: 4%; FUS yeast rescue: inconclusive; Abeta yeast res: inactive; mIDH1 inhibitor: -5%; aSyn yeast inh: 4%
